Screening data: PubChem, National Center for Advancing Translational Sciences (NCATS)
The list is not random: actives were taken first. Their share in the collection is about 9.3%.
ELG1 genotoxic: induces genotoxicity in HEK293T cells with luciferase-tagged ELG1. HEK293T ELG1-luciferase reporter, luminescence, 16 h. Potency, µM (highest dose often 46 µM), usual class: activators. 1.3% of 330,000 active. AID 504466; note: nearly all actives have a fitted effect of over 60% in size
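Luminescence read-out: rising ELG1-luciferase signal, reflecting elevated ELG1 protein under genetic stress, flags genotoxic compounds. Cells were treated for 16 hr at 37 °C before ONE-Glo detection.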
SMN2 splice enh: increases expression of the SMN2 splice variant. HEK293 SMN2-luciferase splicing reporter, luminescence, 30-36 h. Potency, µM (highest dose often 46.1 µM), actives largely listed as activators. 2.8% of 210,000 active; note: nearly all actives have a fitted effect of over 55% in size
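qHTS luciferase splicing reporter: luminescence rises when SMN2 exon 7 is included in transfected HEK293 cells. Compound exposure lasted 30-36 h at 37C, with 4.5 mM final sodium butyrate as control, followed by a ONE-Glo read.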
ELG1 DNA repair: blocks ELG1-dependent DNA repair in HEK293T cells. 2.3% of 330,000 active. Potency, µM (doses to about 46.1 µM), usual class: inhibitors. HEK293T ELG1-luciferase reporter, luminescence, 16 h; DNA damage induced by 5-fluorouridine; note: nearly all actives have a fitted effect of over 55% in size
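Step one: seed 2,000 cells per well. Step two: pin-transfer compound or DMSO alongside 5-fluorouridine. Step three: incubate 16 hr, 37 °C, 5% CO2. Step four: add ONE-Glo, wait 30 min, read luminescence.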
NPC1 prom act: NPC1 promoter activation | Huh7 NPC1 promoter luciferase reporter, 24 h | Potency, µM (titrated, usually from 9.22 µM), hits mostly activators | 2.4% of 320,000 active; note: nearly all actives have a fitted effect of over 60% in size
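Huh7 reporter cells (NPC1 promoter driving luciferase) are dosed with compound for 24 h at 37 °C, 5% CO2; luciferase detection reagent is then added and luminescence measured after 10 min at ambient temperature.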
Rab9 prom act: activates the Rab9 promoter | AID 485297 | 2.8% of 320,000 active | Huh7 Rab9 promoter-luciferase reporter, luminescence, 24 h | Potency, µM (series often up to 9.22 µM), hits mostly activators; note: nearly all actives have a fitted effect of over 60% in size
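Using Huh7 cells stably transfected with Rab9 promoter–luciferase, compounds were incubated 24 h at 37 °C, 5% CO2; luciferase luminescence was read 10 min after reagent addition.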
FLuc counter: counter-screen for miR-21 project: firefly luciferase inhibitors or activators; purified FLuc, Km substrates, luminescence inhibition; Potency, µM (doses to about 57.5 µM), most hits filed as inhibitors; 6.9% of 360,000 active; AID 588342; note: nearly all actives have a fitted effect of over 55% in size
Target sequence (P08659 whole entry, looked up): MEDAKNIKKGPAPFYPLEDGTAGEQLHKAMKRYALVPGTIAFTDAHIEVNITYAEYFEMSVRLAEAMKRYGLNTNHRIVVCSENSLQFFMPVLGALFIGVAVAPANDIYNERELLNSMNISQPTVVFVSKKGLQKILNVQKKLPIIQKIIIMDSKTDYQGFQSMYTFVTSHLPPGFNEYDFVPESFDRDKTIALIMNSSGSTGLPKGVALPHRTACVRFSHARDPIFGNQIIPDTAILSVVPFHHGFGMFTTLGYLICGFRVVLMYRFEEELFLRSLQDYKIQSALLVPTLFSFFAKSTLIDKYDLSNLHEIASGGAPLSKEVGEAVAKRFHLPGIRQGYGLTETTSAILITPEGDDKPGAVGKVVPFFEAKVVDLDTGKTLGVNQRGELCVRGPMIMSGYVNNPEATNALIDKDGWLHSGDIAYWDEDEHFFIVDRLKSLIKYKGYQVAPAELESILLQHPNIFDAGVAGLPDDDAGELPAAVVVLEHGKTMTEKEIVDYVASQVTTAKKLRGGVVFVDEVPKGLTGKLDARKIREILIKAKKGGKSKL
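Purified P. pyralis luciferase, 10 nM final, with Km-level 10 uM D-luciferin and 10 uM ATP in 50 mM Tris acetate pH 7.5, 10 mM Mg acetate, 0.01% Tween-20, 0.05% BSA; 6-point qHTS titration about 60 µM downward; luminescence read.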
Each line names hits and unclear results; the compound was inactive in the other large screens. Calls come from the whole dose curve; as a rule, active = well fitted curve in the direction sought with a large enough effect; inconclusive = small, poorly fitted or top-dose-only effect, or another doubt; inactive = no such curve, though single readings can be large; an effect the other way counts as inactive or inconclusive.

O=c1sc(N2CCN(c3ccc(F)cc3)CC2)nc2ccsc12	ELG1 genotoxic inconclusive, SMN2 splice enh inconclusive, ELG1 DNA repair inconclusive, NPC1 prom act inconclusive, Rab9 prom act inconclusive, FLuc counter 8.5µM
Cc1ccc(/C=C2\SC(=O)N(CCNC(=O)C3CSC4(C)CCC(=O)N34)C2=O)cc1 (configuration not stated)	FLuc counter 19µM (no result: SMN2 splice enh)
CN1CCN(c2ccc(NC(=O)c3cccc(OCc4ccccc4)c3)cc2)CC1	ELG1 DNA repair inconclusive, FLuc counter 7.6µM
Cc1ccc(N(C(=O)Cn2nnc3ccccc32)C(C(=O)NCc2ccco2)c2ccc(C)o2)cc1 (configuration not stated)	none
Cc1c(/C(O)=C2\C(=O)C(=O)N(CCN(C)C)C2c2ccccc2)cnn1-c1ccccc1 (configuration not stated)	ELG1 genotoxic inconclusive, ELG1 DNA repair inconclusive, FLuc counter 16.9µM (no result: SMN2 splice enh)
Cc1nn(C)c(C(=O)N2CCc3ccccc32)c1Br	none
O=C(CCC1N=C2c3ccccc3N=C(SCc3ccccc3Cl)N2C1=O)N1CCN(c2ccccc2)CC1 (configuration not stated)	none (no result: ELG1 genotoxic, ELG1 DNA repair, NPC1 prom act, Rab9 prom act)
COc1cccc(/C=N/Nc2ccc(C(=O)O)cc2)c1O	ELG1 DNA repair inconclusive, FLuc counter 0.19µM
COc1ccc(OCCn2c(NC(=O)c3ccco3)nc3ccccc32)cc1	ELG1 DNA repair 13µM, FLuc counter inconclusive
O=C(/C=C/c1ccco1)Nc1ccc(Cl)c(S(=O)(=O)N2CCOCC2)c1	ELG1 DNA repair 16.4µM, FLuc counter 19µM (no result: SMN2 splice enh)
O=C(C1CCN(S(=O)(=O)c2cccs2)CC1)N1CCCCC1	ELG1 genotoxic inconclusive, ELG1 DNA repair inconclusive, NPC1 prom act 3.55µM, Rab9 prom act inconclusive, FLuc counter 4.26µM (no result: SMN2 splice enh)
COc1ccccc1NC(=O)CS(=O)(=O)c1cn(CC(=O)N2CCOCC2)c2ccccc12	none
COc1ccc2nc(C)cc(Sc3nc4ccccc4s3)c2c1	ELG1 DNA repair 5.17µM, FLuc counter inconclusive (no result: SMN2 splice enh)
CCC(=O)N1CCc2cc(S(=O)(=O)NCCC(=O)Nc3ccc(N(CC)CC)cc3C)ccc21	none (no result: ELG1 genotoxic, ELG1 DNA repair, NPC1 prom act, Rab9 prom act)
Cc1ccc(Nc2nc(NCCO)c3ccccc3n2)cc1C	FLuc counter 7.57µM (no result: SMN2 splice enh)
CCOc1ccc(-c2cc(C(=O)NCc3ccc(OC)cc3)c3c(-c4ccc(F)cc4)[nH]nc3n2)cc1	none (no result: ELG1 genotoxic, SMN2 splice enh, ELG1 DNA repair, NPC1 prom act, Rab9 prom act)
C/C=C/c1ccc(OCC(=O)O)c(OC)c1	none (no result: SMN2 splice enh)
COC(=O)C1=C(O)/C(=C\c2cc(C)n(-c3ccccc3C)c2C)N=C1C	NPC1 prom act inconclusive, Rab9 prom act inconclusive, FLuc counter 1.1µM
Nc1cccc2nc3ccccc3cc12	ELG1 genotoxic inconclusive, ELG1 DNA repair 23µM
CN(CC(=O)Nc1ccc(Cl)c(C(F)(F)F)c1)C(=O)c1cc(=O)c2ccccc2o1	none (no result: SMN2 splice enh)
Cc1ccc(NC(=O)CN2C(=O)S/C(=C/c3ccc(-c4cc(C(=O)O)ccc4C)o3)C2=O)cc1C	FLuc counter inconclusive
CC(=O)NC(CC(=O)NCCCn1ccc2ccccc21)c1ccccc1 (configuration not stated)	none (no result: SMN2 splice enh)
CCOC(=O)c1ccc(NC(=O)c2sc3ccccc3c2Cl)cc1	none (no result: ELG1 genotoxic, ELG1 DNA repair, NPC1 prom act, Rab9 prom act)
O=C(CSc1nccn1C1CCCC1)Nc1ccc(C(F)(F)F)cc1	none (no result: ELG1 genotoxic, SMN2 splice enh, ELG1 DNA repair, NPC1 prom act, Rab9 prom act)
c1ccc(SCCc2ccncc2)cc1	ELG1 DNA repair inconclusive
Cn1cnc2cc(NC(=O)c3cccs3)ccc21	ELG1 genotoxic inconclusive, ELG1 DNA repair inconclusive, NPC1 prom act inconclusive, Rab9 prom act 2.82µM, FLuc counter 16.9µM (no result: SMN2 splice enh)
CC(C)(C)c1ccc(C(=O)Nc2ccc(CN3CCS(=O)(=O)CC3)cc2)cc1	FLuc counter 9.53µM (no result: SMN2 splice enh)
CN1CCC(=O)N([C@H](CO)c2ccccc2)CC1	ELG1 DNA repair inconclusive (no result: SMN2 splice enh)
COc1cccc(C(=O)c2cn(CC(=O)NCc3ccccc3)c3nc(C)ccc3c2=O)c1	none (no result: ELG1 genotoxic, SMN2 splice enh, ELG1 DNA repair, NPC1 prom act, Rab9 prom act)
